# Experiments:
# Test in all cases: DAPPL (digital affinity profiling via proximity ligation, sequencing); 10 mM Tris-HCl pH 7.5, 50 mM NaCl, 1 mM DTT, 4% glycerol, room temperature, 30 min; GST-TFs on glutathione beads, 16-mer random dsDNA library, 0.1% formaldehyde crosslink after washing; high values mean tight binding
# FLI1 = target: T1, FLI1 (Homo sapiens, UniProt Q01543 1-452); settings: protein: recombinant; tags: N-terminal GST; dsDNA, one strand shown
# T1 sequence: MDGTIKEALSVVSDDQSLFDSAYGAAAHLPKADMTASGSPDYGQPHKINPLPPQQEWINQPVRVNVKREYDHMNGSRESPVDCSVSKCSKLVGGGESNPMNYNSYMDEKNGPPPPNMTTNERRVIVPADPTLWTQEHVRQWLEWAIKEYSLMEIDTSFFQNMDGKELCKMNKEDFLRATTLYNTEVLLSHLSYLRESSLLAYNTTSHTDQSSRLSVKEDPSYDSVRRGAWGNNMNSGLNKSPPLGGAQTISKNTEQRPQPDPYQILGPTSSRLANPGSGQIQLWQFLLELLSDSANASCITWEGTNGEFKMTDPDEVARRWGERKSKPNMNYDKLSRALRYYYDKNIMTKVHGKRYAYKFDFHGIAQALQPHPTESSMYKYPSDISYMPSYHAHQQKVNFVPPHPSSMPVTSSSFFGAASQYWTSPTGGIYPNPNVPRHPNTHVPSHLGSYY
# How it was run: (§1)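 Beads coated with glutathione captured GST-fused human transcription factors that had been expressed in yeast, and the factors were then given DNA barcodes and pooled with a tag-only sample. The pools were incubated with 200 nmole of a random double-stranded 16-mer DNA library in Tris/NaCl/DTT/glycerol buffer for 30 min at room temperature, washed, crosslinked with 0.1% formaldehyde and proximity-ligated with BsaI/T4 ligase at 37 °C for 1 h. PCR amplification and Illumina NextSeq500 sequencing came last. Binding signal is each hexamer's read frequency for a factor divided by its frequency for the tag-only sample.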
# ELK1 = target: T2, ELK1 (Homo sapiens, UniProt P19419 1-428); settings: protein: recombinant; tags: N-terminal GST; dsDNA, one strand shown
# T2 sequence: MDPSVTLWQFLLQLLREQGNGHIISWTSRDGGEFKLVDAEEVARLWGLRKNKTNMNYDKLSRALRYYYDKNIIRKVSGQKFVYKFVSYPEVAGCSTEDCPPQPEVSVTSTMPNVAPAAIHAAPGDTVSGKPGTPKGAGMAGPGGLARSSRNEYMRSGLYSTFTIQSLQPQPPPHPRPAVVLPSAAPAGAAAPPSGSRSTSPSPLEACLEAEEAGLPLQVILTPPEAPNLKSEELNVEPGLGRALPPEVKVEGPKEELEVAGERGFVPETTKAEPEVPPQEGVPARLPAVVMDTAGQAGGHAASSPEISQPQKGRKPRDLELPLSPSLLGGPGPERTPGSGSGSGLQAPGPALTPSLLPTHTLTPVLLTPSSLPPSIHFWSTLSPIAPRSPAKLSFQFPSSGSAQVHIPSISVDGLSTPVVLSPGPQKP
# How it was run: as §1
# GABPA = target: T3, GABPA (Homo sapiens, UniProt Q06546 1-454); settings: protein: recombinant; tags: N-terminal GST; dsDNA, one strand shown
# T3 sequence: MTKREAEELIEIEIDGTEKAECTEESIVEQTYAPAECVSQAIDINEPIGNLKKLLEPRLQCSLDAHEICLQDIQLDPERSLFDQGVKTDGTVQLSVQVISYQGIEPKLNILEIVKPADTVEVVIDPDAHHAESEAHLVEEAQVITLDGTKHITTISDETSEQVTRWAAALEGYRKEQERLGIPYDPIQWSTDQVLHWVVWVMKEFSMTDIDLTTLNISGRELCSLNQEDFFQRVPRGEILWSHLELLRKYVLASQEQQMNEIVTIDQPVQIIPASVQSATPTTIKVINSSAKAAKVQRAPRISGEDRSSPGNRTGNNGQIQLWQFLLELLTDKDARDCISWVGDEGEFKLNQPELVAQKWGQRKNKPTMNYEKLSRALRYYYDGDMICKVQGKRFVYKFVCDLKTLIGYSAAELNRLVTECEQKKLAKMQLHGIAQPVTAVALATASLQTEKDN
# How it was run: as §1
# ERG = target: T4, ERG (Homo sapiens, UniProt P11308 1-479); settings: protein: recombinant; tags: N-terminal GST; dsDNA, one strand shown
# T4 sequence: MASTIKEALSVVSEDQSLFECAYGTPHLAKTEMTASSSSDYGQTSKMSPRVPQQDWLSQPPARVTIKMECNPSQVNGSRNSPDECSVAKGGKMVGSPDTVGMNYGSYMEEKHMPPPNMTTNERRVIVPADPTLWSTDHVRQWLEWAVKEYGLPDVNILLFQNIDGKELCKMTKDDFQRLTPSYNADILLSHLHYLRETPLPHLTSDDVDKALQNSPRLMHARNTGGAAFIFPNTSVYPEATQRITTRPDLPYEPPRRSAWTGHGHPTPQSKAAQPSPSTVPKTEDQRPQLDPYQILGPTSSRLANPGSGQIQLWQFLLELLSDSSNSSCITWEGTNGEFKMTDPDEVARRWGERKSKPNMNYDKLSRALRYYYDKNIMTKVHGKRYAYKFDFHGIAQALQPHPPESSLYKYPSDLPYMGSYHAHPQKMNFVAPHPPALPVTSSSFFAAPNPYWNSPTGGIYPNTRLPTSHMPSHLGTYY
# How it was run: as §1
# ELF1 = ELF1 (Homo sapiens, UniProt P32519 1-619); settings: protein: recombinant; tags: N-terminal GST; dsDNA, one strand shown
# How it was run: as §1
# EHF = target: T5, EHF (Homo sapiens, UniProt Q9NZC4 1-300); settings: protein: recombinant; tags: N-terminal GST; dsDNA, one strand shown
# T5 sequence: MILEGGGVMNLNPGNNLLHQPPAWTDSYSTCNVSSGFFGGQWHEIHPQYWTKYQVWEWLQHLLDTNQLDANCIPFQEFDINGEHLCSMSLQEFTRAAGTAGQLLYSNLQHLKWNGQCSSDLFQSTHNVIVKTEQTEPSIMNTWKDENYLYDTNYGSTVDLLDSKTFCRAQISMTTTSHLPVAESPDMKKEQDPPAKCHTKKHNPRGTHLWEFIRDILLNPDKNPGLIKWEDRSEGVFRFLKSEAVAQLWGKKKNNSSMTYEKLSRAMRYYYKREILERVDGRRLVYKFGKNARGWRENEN
# How it was run: as §1
# SPI1 = SPI1 (Homo sapiens, UniProt P17947 1-270); settings: protein: recombinant; tags: N-terminal GST; dsDNA, one strand shown
# How it was run: as §1
# SPIB = SPIB (Homo sapiens, UniProt Q01892 1-262); settings: protein: recombinant; tags: N-terminal GST; dsDNA, one strand shown
# How it was run: as §1
# ELK3 = target: T6, ELK3 (Homo sapiens, UniProt P41970 1-407); settings: protein: recombinant; tags: N-terminal GST; dsDNA, one strand shown
# T6 sequence: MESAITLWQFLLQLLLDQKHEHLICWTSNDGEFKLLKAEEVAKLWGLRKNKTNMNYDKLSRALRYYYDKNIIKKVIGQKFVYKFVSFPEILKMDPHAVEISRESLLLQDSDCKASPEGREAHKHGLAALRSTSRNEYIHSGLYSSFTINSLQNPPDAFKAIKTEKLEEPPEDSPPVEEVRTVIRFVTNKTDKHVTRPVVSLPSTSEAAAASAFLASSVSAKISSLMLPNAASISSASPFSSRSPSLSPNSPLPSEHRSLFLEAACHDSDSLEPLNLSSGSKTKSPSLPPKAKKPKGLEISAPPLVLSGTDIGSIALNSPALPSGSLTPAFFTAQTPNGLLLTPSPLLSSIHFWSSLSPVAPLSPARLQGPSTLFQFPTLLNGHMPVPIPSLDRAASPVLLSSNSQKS
# How it was run: as §1
# FEV = target: T7, FEV (Homo sapiens, UniProt Q99581 1-238); settings: protein: recombinant; tags: N-terminal GST; dsDNA, one strand shown
# T7 sequence: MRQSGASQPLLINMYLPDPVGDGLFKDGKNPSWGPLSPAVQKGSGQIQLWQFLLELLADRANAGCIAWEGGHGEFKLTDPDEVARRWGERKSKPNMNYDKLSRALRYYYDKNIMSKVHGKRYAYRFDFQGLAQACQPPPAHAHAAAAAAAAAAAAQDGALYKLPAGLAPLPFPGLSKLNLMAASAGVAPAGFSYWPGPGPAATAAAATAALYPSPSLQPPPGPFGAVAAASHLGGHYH
# How it was run: as §1
# ETV5 = ETV5 (Homo sapiens, UniProt P41161 1-510); settings: protein: recombinant; tags: N-terminal GST; dsDNA, one strand shown
# How it was run: as §1
# HSF1 = HSF1 (Homo sapiens, UniProt Q00613 1-529); settings: protein: recombinant; tags: N-terminal GST; chain copies: 3; dsDNA, one strand shown
# How it was run: as §1
# SPIC = target: T8, SPIC (Homo sapiens, UniProt Q8N5J4 1-248); settings: protein: recombinant; tags: N-terminal GST; dsDNA, one strand shown
# T8 sequence: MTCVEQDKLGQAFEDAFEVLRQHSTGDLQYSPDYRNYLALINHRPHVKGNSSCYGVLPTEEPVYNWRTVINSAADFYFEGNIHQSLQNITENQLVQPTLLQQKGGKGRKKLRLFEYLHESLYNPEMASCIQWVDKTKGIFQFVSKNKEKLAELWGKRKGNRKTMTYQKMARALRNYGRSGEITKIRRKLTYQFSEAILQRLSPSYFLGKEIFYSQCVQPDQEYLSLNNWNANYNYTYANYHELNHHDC
# How it was run: as §1
# ELF4 = ELF4 (Homo sapiens, UniProt Q99607 1-663); settings: protein: recombinant; tags: N-terminal GST; dsDNA, one strand shown
# How it was run: as §1
# ELK4 = target: T9, ELK4 (Homo sapiens, UniProt P28324-2 1-405); settings: protein: recombinant; tags: N-terminal GST; dsDNA, one strand shown
# T9 sequence: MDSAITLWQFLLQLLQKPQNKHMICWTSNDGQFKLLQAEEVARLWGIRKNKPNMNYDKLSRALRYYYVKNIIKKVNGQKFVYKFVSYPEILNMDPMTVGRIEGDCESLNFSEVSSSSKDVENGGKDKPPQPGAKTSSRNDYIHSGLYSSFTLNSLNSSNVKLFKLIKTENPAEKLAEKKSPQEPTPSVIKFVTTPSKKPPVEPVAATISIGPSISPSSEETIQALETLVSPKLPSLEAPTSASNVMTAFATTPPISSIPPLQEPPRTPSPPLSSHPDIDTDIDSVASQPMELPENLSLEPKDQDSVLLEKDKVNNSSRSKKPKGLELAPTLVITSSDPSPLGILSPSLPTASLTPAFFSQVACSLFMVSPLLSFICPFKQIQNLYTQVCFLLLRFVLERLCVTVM
# How it was run: as §1
# ETV2 = target: T10, ETV2 (Homo sapiens, UniProt O00321 1-342); settings: protein: recombinant; tags: N-terminal GST; dsDNA, one strand shown
# T10 sequence: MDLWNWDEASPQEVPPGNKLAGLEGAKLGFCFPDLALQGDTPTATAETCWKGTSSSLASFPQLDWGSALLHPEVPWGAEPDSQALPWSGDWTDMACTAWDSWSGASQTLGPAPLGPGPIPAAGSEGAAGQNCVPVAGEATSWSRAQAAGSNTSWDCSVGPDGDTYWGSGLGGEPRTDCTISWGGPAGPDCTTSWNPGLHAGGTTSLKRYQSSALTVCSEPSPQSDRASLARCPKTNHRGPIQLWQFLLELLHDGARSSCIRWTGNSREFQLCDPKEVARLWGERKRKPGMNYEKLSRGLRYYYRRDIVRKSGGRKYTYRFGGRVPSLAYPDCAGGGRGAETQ
# How it was run: as §1
# ELF3 = target: T11, ELF3 (Homo sapiens, UniProt P78545 1-371); settings: protein: recombinant; tags: N-terminal GST; dsDNA, one strand shown
# T11 sequence: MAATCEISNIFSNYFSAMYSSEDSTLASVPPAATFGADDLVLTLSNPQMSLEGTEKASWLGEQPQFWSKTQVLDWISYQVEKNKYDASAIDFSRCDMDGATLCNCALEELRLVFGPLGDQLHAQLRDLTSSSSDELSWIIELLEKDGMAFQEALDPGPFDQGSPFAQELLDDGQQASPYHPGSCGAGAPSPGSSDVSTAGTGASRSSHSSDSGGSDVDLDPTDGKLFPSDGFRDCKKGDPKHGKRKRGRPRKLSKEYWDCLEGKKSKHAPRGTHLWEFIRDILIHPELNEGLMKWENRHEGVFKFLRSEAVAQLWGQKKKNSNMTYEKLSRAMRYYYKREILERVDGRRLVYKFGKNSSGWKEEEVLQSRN
# How it was run: as §1
# CRX = CRX (Homo sapiens, UniProt O43186 1-299); settings: protein: recombinant; tags: N-terminal GST; dsDNA, one strand shown
# How it was run: as §1
# ETV1 = ETV1 (Homo sapiens, UniProt P50549 1-477); settings: protein: recombinant; tags: N-terminal GST; dsDNA, one strand shown
# How it was run: as §1
# ETV1, sequence (P50549 whole entry): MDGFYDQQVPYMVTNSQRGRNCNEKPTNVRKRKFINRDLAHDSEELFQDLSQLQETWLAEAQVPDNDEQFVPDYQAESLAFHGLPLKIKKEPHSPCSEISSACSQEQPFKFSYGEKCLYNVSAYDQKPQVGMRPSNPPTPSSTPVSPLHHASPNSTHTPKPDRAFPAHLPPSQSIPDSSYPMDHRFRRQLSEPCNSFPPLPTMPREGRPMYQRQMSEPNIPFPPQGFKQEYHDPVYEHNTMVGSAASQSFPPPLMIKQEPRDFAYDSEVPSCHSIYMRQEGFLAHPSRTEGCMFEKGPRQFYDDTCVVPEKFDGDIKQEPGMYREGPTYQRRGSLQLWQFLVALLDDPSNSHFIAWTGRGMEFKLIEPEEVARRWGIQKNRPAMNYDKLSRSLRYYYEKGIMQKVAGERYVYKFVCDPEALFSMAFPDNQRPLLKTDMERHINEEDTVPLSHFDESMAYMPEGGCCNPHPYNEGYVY
# HSF1, sequence (Q00613 whole entry): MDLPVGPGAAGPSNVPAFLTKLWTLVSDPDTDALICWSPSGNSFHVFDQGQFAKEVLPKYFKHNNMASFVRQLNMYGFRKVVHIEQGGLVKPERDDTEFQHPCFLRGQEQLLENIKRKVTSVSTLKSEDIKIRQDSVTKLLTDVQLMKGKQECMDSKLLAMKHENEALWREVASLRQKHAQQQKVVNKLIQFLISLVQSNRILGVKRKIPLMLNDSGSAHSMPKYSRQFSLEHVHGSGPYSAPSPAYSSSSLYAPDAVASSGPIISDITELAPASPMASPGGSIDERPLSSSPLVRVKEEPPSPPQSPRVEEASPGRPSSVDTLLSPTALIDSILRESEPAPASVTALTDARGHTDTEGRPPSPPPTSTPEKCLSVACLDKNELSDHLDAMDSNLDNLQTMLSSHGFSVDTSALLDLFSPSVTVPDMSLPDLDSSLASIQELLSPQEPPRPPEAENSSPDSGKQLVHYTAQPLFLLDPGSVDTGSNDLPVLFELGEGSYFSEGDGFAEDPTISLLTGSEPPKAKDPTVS
# ETV5, sequence (P41161 whole entry): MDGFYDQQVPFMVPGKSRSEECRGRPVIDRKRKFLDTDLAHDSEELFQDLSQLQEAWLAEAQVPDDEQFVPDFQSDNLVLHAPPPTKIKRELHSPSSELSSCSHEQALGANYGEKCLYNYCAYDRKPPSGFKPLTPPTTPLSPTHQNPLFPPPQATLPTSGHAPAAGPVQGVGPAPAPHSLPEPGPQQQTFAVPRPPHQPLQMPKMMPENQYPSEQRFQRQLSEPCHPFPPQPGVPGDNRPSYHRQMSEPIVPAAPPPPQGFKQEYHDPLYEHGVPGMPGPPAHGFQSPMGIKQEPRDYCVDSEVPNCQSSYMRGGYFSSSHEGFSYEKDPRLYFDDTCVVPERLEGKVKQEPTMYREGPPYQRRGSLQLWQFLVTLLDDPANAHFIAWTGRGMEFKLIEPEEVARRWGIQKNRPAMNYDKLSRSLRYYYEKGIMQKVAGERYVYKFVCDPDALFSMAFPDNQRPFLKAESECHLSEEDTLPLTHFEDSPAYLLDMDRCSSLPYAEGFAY
# ELF1, sequence (P32519 whole entry): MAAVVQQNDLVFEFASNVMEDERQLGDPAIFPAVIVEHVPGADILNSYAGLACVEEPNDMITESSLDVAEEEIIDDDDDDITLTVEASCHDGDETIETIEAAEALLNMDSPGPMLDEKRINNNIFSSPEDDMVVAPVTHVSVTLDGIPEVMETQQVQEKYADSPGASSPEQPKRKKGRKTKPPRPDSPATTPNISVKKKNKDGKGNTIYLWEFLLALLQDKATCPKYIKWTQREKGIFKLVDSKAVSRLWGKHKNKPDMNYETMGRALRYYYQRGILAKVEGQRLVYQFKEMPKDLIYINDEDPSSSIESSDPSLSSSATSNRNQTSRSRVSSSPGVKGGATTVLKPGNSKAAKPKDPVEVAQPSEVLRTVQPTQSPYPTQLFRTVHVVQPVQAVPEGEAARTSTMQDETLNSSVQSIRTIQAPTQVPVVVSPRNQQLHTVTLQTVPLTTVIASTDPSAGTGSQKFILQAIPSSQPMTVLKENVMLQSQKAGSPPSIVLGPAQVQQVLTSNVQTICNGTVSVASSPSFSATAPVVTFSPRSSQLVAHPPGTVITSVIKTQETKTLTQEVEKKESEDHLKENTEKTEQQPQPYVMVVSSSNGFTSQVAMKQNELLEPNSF
# ELF4, sequence (Q99607 whole entry): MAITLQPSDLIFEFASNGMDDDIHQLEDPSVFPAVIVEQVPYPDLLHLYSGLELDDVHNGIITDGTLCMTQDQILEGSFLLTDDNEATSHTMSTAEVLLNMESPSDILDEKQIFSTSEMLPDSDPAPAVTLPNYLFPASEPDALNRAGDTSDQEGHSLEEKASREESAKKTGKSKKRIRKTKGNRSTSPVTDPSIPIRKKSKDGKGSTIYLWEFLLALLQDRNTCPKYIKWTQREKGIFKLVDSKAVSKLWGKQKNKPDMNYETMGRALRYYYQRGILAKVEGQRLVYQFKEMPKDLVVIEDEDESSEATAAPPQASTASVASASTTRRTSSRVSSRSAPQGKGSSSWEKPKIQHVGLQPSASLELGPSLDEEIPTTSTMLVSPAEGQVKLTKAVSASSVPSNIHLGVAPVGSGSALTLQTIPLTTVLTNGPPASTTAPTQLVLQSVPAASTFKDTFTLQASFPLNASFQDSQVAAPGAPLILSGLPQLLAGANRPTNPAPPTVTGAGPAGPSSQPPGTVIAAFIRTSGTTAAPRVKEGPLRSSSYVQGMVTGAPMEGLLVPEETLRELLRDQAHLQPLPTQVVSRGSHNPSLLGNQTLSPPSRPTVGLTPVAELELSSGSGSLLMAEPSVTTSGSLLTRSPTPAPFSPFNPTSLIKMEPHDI
# SPIB, sequence (Q01892 whole entry): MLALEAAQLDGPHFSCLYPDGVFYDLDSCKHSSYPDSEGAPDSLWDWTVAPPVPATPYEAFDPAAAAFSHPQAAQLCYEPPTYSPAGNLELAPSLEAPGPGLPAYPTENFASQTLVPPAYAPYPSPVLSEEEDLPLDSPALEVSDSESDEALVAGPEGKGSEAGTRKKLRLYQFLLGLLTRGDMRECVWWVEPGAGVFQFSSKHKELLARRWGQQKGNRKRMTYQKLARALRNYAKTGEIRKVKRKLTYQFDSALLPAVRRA
# CRX, sequence (O43186 whole entry): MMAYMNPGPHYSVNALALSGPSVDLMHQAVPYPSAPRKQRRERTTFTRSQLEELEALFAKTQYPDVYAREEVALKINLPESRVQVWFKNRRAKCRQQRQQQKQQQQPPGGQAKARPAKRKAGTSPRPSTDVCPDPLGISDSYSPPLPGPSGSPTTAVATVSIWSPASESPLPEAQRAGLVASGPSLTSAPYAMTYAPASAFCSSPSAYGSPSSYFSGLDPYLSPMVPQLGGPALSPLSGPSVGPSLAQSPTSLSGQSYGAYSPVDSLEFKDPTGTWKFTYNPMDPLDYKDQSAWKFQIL
sequence,measurement,setting,value
TGATGG,binding signal,FLI1,"1.24 fold enrichment (6-mer frequency, TF over GST control)"
same,binding signal,ELK1,"1.27 fold enrichment (6-mer frequency, TF over GST control)"
same,binding signal,GABPA,"1.29 fold enrichment (6-mer frequency, TF over GST control)"
same,binding signal,ERG,"1.24 fold enrichment (6-mer frequency, TF over GST control)"
same,binding signal,ELF1,"1.24 fold enrichment (6-mer frequency, TF over GST control)"
same,binding signal,EHF,"1.31 fold enrichment (6-mer frequency, TF over GST control)"
same,binding signal,SPI1,"1.28 fold enrichment (6-mer frequency, TF over GST control)"
same,binding signal,SPIB,"1.39 fold enrichment (6-mer frequency, TF over GST control)"
same,binding signal,ELK3,"1.16 fold enrichment (6-mer frequency, TF over GST control)"
same,binding signal,FEV,"1.16 fold enrichment (6-mer frequency, TF over GST control)"
same,binding signal,ETV5,"1.34 fold enrichment (6-mer frequency, TF over GST control)"
same,binding signal,HSF1,"1.26 fold enrichment (6-mer frequency, TF over GST control)"
same,binding signal,SPIC,"1.51 fold enrichment (6-mer frequency, TF over GST control)"
same,binding signal,ELF4,"1.29 fold enrichment (6-mer frequency, TF over GST control)"
same,binding signal,ELK4,"1.33 fold enrichment (6-mer frequency, TF over GST control)"
same,binding signal,ETV2,"1.29 fold enrichment (6-mer frequency, TF over GST control)"
same,binding signal,ELF3,"1.32 fold enrichment (6-mer frequency, TF over GST control)"
same,binding signal,CRX,"1.1 fold enrichment (6-mer frequency, TF over GST control)"
same,binding signal,ETV1,"1.32 fold enrichment (6-mer frequency, TF over GST control)"
